In PubChem BioAssay (EPA / NIEHS) one finds outcome and AC50 data, which are given here for 7 molecules.

In assay [1] the target is Glucocorticoid receptor (Homo sapiens) (UniProt P04150). In words: ATG_GR_TRANS: Attagene TRANS-FACTORIAL HepG2 Assay for human Glucocorticoid Receptor (GR) (AID 2282978; active means hit-call score of the fitted dose curve at least 0.9, where 1 is the maximum;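 further: activators score as hits since higher reporter transcript over DMSO is fitted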). The following applies: HepG2 Attagene TRANS GR reporter, mRNA transcription. Put shortly:
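HepG2 cells transiently transfected with multiplexed reporter units in which chimeric NR-GAL4 proteins drive GAL4-UAS reporters; 24 h compound exposure. Reporter mRNA measured by RT-PCR, 6-FAM labelling, HpaI digestion and capillary electrophoresis; gain-of-signal fitted versus DMSO.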

Assay [2] concerns the target Oxysterols receptor LXR-beta (Homo sapiens) (UniProt P55055). In words: ATG_LXRb_TRANS: Attagene TRANS-FACTORIAL HepG2 Assay for human Liver X Receptor beta (LXRb) (AID 2282981; active means hit-call score of the fitted dose curve at least 0.9, where 1 is the maximum). As to conditions: HepG2 Attagene TRANS GAL4-LXRb reporter, mRNA. In short, it runs like this:
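Measures induction of a Gal4-driven reporter transcript in HepG2 cells expressing an exogenous LXRb-Gal4 fusion. Cells are exposed to compound for 24 h before RNA isolation and RT-PCR with capillary electrophoresis detection.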

For assay [3], the target named is Hepatocyte nuclear factor 4-alpha (Homo sapiens) (UniProt P41235). In words: ATG_HNF4a_TRANS: Attagene TRANS-FACTORIAL HepG2 Assay for human Hepatocyte Nuclear Factor 4 alpha (HNF4a) (AID 2282982; active means hit-call score of the fitted dose curve at least 0.9, where 1 is the maximum). As to conditions: HepG2 HNF4a transactivation reporter, mRNA readout. In short, it runs like this:
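In this trans-factorial format, a chimeric HNF4a-GAL4 fusion drives a GAL4-UAS reporter in transfected HepG2 liver cells. After 24 h treatment, reporter mRNA induction is measured by RT-PCR with capillary electrophoresis, relative to DMSO.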

Assay [4] has as its target Transcriptional activator Myb (Homo sapiens) (UniProt P10242). In words: ATG_Myb_CIS: Attagene CIS-FACTORIAL HepG2 Assay for human Myeloblastosis (Myb) Proto-Oncogene Transcription Factor (AID 2282986). As to conditions: HepG2 Attagene CIS-FACTORIAL Myb reporter transcription; actives raise or lower the signal. Put shortly: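 HepG2 cells were transiently transfected with cis-regulated multiple reporter transcription units reflecting endogenous Myb activity, then exposed to compound for 24 hours. Reporter mRNA was measured by RT-PCR with capillary electrophoresis; bidirectional fitting versus DMSO baseline.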

For assay [5], the target named is Nuclear respiratory factor 1 (Homo sapiens) (UniProt Q16656). In words: ATG_NRF1_CIS: Attagene CIS-FACTORIAL HepG2 Assay for human Nuclear Respiratory Factor 1 (NRF1) Orphan Gene (AID 2282987). As to conditions: HepG2 NRF1 cis-element reporter, Attagene multiplex; actives raise or lower the signal. Put shortly:
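HepG2 cells transiently transfected with multiple reporter transcription units under cis-regulatory promoter control, so endogenous transcription-factor activity is read. After 24 h compound exposure, reporter mRNA quantified by RT-PCR, fluorescent labelling, HpaI digestion and capillary electrophoresis; bidirectional fitting versus DMSO.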

The nature of assay [6]: ATG_NFI_CIS: Attagene CIS-FACTORIAL HepG2 Assay for human Nuclear Factor I (NFI) (AID 2282989). As to conditions: HepG2 cis-regulatory reporter, NFI response element transcription; actives raise or lower the signal. In short, it runs like this:
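HepG2 cells transiently transfected with cis-element-driven multiplexed reporter transcription units, dosed for 24 h. Reporter mRNA quantified by RT-PCR, fluorescent labelling, HpaI digestion and capillary electrophoresis; bidirectional fit versus DMSO baseline.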

The target in assay [7] is Myc proto-oncogene protein (Homo sapiens) (UniProt P01106). In words: ATG_Myc_CIS: Attagene CIS-FACTORIAL HepG2 Assay for human Myelocytomatosis (Myc) Proto-Oncogene Transcription Factor (AID 2282990). The following applies: HepG2, Attagene cis-reporter transcription factor activity; actives raise or lower the signal. Put shortly: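 Multiplexed cis-reporter transcription in HepG2 cells after 24 h chemical treatment. Reporter mRNA measured by RT-PCR and capillary electrophoresis fluorescence; activity fitted bidirectionally against DMSO control.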
Myc proto-oncogene protein (Homo sapiens), sequence (P01106 whole entry, looked up): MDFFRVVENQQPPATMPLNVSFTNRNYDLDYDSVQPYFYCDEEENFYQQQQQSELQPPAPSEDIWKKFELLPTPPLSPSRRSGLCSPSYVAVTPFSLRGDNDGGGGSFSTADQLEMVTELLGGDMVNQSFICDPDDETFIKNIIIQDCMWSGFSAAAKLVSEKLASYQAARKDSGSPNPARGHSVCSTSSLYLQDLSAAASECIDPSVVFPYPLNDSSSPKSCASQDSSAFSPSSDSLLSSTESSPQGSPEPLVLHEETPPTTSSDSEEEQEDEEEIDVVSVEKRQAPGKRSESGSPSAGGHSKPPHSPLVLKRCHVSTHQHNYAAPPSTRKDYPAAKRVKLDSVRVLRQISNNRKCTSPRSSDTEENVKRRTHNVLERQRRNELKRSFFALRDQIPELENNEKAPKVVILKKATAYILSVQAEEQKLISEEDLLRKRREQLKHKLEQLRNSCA

Assay [8] in a line: ATG_NRF2_ARE_CIS: Attagene CIS-FACTORIAL HepG2 Assay for human Nuclear Factor Erythroid 2 Related Factor 2 (NFR2) response to Antioxidant Response Elements (ARE) (AID 2282992). The following applies: HepG2 Attagene ARE/NRF2 reporter, transcription factor activity; actives raise or lower the signal. In short, it runs like this: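 Readout: reporter mRNA quantified by RT-PCR plus FAM-labelled primer extension, HpaI digestion and capillary electrophoresis, 24 h after dosing transfected HepG2 cells. Gain or loss of signal is fitted bidirectionally against DMSO baseline.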

A short description of assay [9]: ATG_Oct_MLP_CIS: Attagene CIS-FACTORIAL HepG2 Assay for human Octamer-Binding Transcription Factor (Oct) (AID 2282993). As to conditions: HepG2 Attagene cis-factorial Oct reporter, mRNA; actives raise or lower the signal. Put shortly: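 HepG2 cells transiently transfected with cis-promoter-driven multiplexed reporter transcription units, dosed for 24 h. Reporter mRNA quantified by RT-PCR, fluorescent labelling, HpaI digestion and capillary electrophoresis; bidirectional fits versus DMSO baseline.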

For assay [10], the target named is Cellular tumor antigen p53 (Homo sapiens) (UniProt P04637). In words: ATG_p53_CIS: Attagene CIS-FACTORIAL HepG2 Assay for human p53 Transcription Factor (AID 2282994). The following applies: HepG2 p53 cis-element reporter, Attagene mRNA; actives raise or lower the signal. In short, it runs like this:
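Read-out: reporter mRNA by RT-PCR plus capillary electrophoresis with fluorescence detection. Human HepG2 liver cells carried transfected multi-reporter cis-element constructs, dosed 24 h. Gain or loss of signal fitted bidirectionally against DMSO control.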

The nature of assay [11]: BSK_3C_TissueFactor: BioMAP Diversity Plus: 3C Assay for Tissue Factor Biomarker Activity (AID 2282997). As to conditions: BioMAP 3C HUVEC, tissue factor biomarker readout; actives raise or lower the signal. Put shortly: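 Tissue Factor measured by ELISA, 24 h after treatment of primary HUVEC in the BioMAP 3C setting.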
Assay [12] is described as follows: BSK_3C_uPAR: BioMAP Diversity Plus: 3C Assay for Urokinase-type plasminogen activator receptor (uPAR) Biomarker Activity (AID 2282998). The following applies: BioMAP 3C HUVEC, uPAR biomarker ELISA; actives raise or lower the signal. Put shortly:
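Human umbilical vein endothelial primary cells were exposed to test chemical for 24 h. Cell-surface uPAR was then quantified by ELISA, and responses were fitted bidirectionally against DMSO as negative control and baseline.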
For orientation: An ELISA detects its analyte on a solid surface through an enzyme-linked reagent.

Assay [13] is described as follows: BSK_3C_VCAM1: BioMAP Diversity Plus: 3C Assay for Vascular cell adhesion molecule 1 (VCAM1) Biomarker Activity (AID 2282999). As to conditions: BioMAP 3C HUVEC, VCAM1 ELISA, cytokine-stimulated; actives raise or lower the signal. In short, it runs like this:
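Vascular primary endothelium (human umbilical vein) was exposed to chemicals and assayed 24 h later. VCAM-1 levels came from ELISA, with DMSO serving as baseline for bidirectional fitting.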

Assay [14] addresses Oxysterols receptor LXR-alpha (Homo sapiens) (UniProt Q13133). In words: ATG_LXRa_TRANS: Attagene TRANS-FACTORIAL HepG2 Assay for human Liver X Receptor alpha (LXRa) (AID 2282980; active means hit-call score of the fitted dose curve at least 0.9, where 1 is the maximum). As to conditions: HepG2 Attagene TRANS reporter, LXRa transactivation. Put shortly: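 HepG2 cells transiently transfected with GAL4-UAS reporter units for chimeric NR-Gal4 proteins, exposed to chemicals for 24 h. Reporter mRNA quantified by RT-PCR and capillary electrophoresis; gain of signal fitted relative to DMSO.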

Assay [15] in a line: ATG_M_06_TRANS: Attagene TRANS-FACTORIAL HepG2 Assay for M06 Transcription Factor (Internal Marker) (AID 2282983; active means hit-call score of the fitted dose curve at least 0.9, where 1 is the maximum). The following applies: HepG2 Attagene TRANS M06 internal marker reporter. In short, it runs like this:
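mRNA levels of a reporter transcript, quantified as FAM fluorescence on capillary electrophoresis, served as readout. HepG2 cells expressing exogenous GAL4-chimera reporter constructs were exposed for 24 h. Gain of signal over DMSO was evaluated.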

A short description of assay [16]: ATG_M_32_TRANS: Attagene TRANS-FACTORIAL HepG2 Assay for M32 Transcription Factor (Internal Marker) (AID 2282984; active means hit-call score of the fitted dose curve at least 0.9, where 1 is the maximum;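 further: transcript level of a background control reporter unit measured by RT-PCR and capillary electrophoresis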). As to conditions: HepG2 Attagene TRANS M32 internal marker reporter. Put shortly:
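After 24 h dosing of transfected HepG2 cells, total RNA was reverse-transcribed, reporter sequences PCR-amplified, 6-FAM labelled by primer extension and HpaI-digested before capillary electrophoresis. Signal increase over DMSO was fitted.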

Assay [17] has as its target Nuclear receptor subfamily 4 group A member 2 (Homo sapiens) (UniProt P43354). In words: ATG_NURR1_TRANS: Attagene TRANS-FACTORIAL HepG2 Assay for human Nuclear Receptor Related Protein 1 (NURR1) (AID 2282985; active means hit-call score of the fitted dose curve at least 0.9, where 1 is the maximum). The following applies: HepG2 Attagene TRANS reporter, mRNA readout. Put shortly:
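Chimeric NR-Gal4 fusion activity measured in HepG2 after 24 h treatment. Reporter transcripts detected by RT-PCR and capillary electrophoresis fluorescence; positive-direction curve fitting against DMSO.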

SMILES strings stand for the structures. Records with an inconclusive call do not appear. Active and inactive are the calls of the source. How the source made its calls, unless noted: active means hit-call score of the fitted dose curve at least 0.9, where 1 is the maximum; inactive means score below 0.9.

Oxysterols receptor LXR-alpha (Homo sapiens), sequence (Q13133 whole entry, looked up, the tested form may be a part): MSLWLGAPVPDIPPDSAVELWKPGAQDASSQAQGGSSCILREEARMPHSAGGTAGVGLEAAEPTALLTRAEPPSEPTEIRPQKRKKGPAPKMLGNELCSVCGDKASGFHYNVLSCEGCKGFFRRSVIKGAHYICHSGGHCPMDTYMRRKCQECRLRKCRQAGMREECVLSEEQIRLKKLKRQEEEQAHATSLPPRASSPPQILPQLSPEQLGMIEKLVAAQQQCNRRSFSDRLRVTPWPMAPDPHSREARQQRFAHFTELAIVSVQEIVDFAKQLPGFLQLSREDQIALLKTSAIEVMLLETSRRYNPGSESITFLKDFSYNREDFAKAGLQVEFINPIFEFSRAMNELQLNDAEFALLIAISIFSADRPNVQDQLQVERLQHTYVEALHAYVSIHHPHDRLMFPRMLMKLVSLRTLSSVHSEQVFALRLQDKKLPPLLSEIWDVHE
Cellular tumor antigen p53 (Homo sapiens), sequence (P04637 whole entry, looked up): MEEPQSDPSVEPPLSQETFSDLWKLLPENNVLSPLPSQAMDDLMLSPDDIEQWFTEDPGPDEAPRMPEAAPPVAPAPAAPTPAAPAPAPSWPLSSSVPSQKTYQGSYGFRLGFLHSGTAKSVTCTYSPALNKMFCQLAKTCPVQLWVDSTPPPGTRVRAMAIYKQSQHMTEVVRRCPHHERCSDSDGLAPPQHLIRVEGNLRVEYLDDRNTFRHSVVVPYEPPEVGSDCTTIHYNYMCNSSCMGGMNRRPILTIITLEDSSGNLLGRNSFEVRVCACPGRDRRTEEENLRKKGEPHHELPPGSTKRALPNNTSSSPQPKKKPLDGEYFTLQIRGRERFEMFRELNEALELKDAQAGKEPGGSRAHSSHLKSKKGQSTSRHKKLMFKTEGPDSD
Nuclear respiratory factor 1 (Homo sapiens), sequence (Q16656 whole entry, looked up): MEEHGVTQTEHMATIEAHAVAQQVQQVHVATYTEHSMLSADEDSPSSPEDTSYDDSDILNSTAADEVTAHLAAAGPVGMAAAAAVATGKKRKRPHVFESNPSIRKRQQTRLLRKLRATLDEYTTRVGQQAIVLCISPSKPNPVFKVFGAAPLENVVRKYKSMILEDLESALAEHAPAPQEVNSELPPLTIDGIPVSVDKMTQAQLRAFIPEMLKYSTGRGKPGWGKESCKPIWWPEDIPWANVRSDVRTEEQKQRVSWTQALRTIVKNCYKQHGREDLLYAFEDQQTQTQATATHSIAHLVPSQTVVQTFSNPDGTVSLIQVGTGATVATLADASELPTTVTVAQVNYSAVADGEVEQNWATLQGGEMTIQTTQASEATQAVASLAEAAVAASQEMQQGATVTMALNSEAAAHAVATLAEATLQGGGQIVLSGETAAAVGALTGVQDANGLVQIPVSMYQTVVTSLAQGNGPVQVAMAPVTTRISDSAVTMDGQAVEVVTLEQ
Glucocorticoid receptor (Homo sapiens), sequence (P04150 whole entry, looked up, the tested form may be a part): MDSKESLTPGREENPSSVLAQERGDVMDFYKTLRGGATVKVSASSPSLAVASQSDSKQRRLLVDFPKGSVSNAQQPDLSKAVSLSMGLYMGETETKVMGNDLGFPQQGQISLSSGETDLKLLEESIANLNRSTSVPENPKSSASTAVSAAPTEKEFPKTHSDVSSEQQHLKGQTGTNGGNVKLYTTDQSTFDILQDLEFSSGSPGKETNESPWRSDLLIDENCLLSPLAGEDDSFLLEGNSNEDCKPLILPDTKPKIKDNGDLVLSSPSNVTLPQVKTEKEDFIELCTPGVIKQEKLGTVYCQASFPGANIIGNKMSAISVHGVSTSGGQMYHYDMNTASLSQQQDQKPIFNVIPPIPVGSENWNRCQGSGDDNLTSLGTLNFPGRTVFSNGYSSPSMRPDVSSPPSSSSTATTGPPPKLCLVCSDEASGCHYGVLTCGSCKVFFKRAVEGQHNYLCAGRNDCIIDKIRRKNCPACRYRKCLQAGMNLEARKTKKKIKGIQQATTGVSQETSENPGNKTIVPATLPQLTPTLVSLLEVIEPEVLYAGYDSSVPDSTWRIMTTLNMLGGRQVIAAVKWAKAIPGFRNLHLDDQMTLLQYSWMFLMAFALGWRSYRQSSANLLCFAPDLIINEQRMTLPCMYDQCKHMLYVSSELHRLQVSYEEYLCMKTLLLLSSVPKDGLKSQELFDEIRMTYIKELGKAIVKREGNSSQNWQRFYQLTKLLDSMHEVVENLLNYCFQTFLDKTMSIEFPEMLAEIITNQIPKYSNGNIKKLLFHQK
Hepatocyte nuclear factor 4-alpha (Homo sapiens), sequence (P41235 whole entry, looked up, the tested form may be a part): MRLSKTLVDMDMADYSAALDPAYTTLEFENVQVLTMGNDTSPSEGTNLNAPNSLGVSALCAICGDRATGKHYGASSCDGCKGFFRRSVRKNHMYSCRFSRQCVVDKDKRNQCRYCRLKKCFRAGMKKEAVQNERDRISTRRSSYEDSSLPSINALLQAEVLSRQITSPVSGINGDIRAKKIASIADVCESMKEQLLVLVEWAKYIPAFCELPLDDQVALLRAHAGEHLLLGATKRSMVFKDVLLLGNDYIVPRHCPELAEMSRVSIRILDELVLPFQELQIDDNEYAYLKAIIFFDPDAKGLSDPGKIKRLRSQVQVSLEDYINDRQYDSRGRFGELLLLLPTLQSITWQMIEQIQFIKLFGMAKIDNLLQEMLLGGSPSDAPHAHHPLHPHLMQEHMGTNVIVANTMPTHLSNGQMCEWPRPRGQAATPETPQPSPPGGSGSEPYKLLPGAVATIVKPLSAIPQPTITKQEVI
Nuclear receptor subfamily 4 group A member 2 (Homo sapiens), sequence (P43354 whole entry, looked up, the tested form may be a part): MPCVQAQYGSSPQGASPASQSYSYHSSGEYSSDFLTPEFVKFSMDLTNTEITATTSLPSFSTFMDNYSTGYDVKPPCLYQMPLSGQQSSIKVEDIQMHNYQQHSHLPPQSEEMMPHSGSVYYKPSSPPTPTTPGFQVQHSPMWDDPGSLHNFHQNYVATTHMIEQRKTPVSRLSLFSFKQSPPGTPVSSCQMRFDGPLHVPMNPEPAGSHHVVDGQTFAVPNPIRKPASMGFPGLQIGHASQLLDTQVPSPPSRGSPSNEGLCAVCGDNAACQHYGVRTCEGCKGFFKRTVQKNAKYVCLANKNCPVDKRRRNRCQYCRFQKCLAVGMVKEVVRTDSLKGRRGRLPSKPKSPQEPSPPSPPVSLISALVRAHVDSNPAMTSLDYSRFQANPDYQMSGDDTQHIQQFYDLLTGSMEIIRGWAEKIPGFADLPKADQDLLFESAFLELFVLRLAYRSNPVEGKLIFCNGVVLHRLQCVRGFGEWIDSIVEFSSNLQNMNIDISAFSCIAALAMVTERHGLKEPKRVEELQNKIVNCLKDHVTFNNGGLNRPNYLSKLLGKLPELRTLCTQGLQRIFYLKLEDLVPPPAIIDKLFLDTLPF
Transcriptional activator Myb (Homo sapiens), sequence (P10242 whole entry, looked up): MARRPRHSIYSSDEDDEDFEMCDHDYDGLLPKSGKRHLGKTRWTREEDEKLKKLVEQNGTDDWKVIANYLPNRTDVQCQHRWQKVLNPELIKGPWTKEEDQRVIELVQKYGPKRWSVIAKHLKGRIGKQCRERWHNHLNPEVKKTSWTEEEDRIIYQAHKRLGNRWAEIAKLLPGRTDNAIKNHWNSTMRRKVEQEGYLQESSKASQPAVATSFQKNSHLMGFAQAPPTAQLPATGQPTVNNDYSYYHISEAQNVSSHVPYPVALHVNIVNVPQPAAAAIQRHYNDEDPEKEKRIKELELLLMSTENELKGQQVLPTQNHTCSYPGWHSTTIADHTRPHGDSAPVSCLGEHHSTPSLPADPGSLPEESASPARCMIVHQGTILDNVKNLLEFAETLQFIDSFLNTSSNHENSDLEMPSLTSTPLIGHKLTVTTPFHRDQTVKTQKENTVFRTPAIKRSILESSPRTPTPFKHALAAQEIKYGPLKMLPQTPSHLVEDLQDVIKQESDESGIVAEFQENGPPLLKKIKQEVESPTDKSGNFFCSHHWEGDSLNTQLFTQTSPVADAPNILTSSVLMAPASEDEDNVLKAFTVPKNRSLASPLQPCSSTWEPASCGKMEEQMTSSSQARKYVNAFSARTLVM
Oxysterols receptor LXR-beta (Homo sapiens), sequence (P55055 whole entry, looked up, the tested form may be a part): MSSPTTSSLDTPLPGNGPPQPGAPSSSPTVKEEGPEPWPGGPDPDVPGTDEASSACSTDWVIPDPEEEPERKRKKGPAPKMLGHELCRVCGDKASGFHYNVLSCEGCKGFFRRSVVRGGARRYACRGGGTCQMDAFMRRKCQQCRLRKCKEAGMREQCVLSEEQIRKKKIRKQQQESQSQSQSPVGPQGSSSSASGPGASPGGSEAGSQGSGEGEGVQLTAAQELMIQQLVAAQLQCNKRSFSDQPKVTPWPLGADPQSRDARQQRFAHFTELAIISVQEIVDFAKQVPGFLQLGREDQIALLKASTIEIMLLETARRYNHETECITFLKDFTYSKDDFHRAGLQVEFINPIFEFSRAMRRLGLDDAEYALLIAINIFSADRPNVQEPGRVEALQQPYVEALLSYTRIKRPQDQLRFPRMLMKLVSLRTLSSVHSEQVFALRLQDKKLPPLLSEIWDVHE

What is called AC50 is the midpoint of the concentration-response curve, whichever way the signal moves. `CC[C@H](C)[C@H]1O[C@]2(C=C[C@@H]1C)C[C@@H]1C[C@@H](C/C=C(\C)[C@@H](O[C@H]3C[C@H](OC)[C@@H](O[C@H]4C[C@H](OC)[C@@H](O)[C@H](C)O4)[C@H](C)O3)[C@@H](C)/C=C/C=C3\CO[C@@H]4[C@H](O)C(C)=C[C@@H](C(=O)O1)[C@]34O)O2` (tested in a mixture with another compound): the molecule was classed as inactive in [1], in assay [2], in assay [3], in assay [4], in [5] and in assay [6]. Moreover, the outcome in assay [7], in assay [8], in [9] and in assay [10] was inactive. For the same molecule, the AC50 in assay [11] was 12 µM (active); in assay [12], 5.44 µM (active); in [13], 9.38 µM (active).

`Cc1[nH]c(=O)n(C(C)(C)C)c(=O)c1Cl`: the result in assay [14], in assay [2], in [3], in [15], in [16] and in assay [4] was inactive. The outcome in assay [5], in assay [11], in [12] and in assay [13] was inactive. Also, the AC50 in [9] was 24.2 µM (active).

For `O=[N+]([O-])c1c(Cl)c(Cl)c(Cl)c(Cl)c1Cl`, the outcome in [1], in assay [14], in [2], in assay [3], in assay [16] and in [17] was inactive. In addition, the outcome in assay [4], in [5], in assay [7], in [9], in assay [10] and in assay [11] was inactive. The outcome in [12] was inactive. In addition, the AC50 in assay [8] was 4.17 µM (active); in [13], 21.4 µM (active).

With `CC1(c2ccc(Oc3ccccc3)cc2)OC(=O)N(Nc2ccccc2)C1=O` (stereo not given), the outcome in assay [1], in assay [14], in assay [2], in assay [3], in [16] and in assay [17] was inactive. In addition, the molecule was called inactive in assay [4], in [5] and in [10]. In addition, the AC50 in assay [9] is 2.01 µM (active); in [11], 29.5 µM (active); in assay [12], 25.9 µM (active); in assay [13], 33 µM (active).

Turning to `N#CN`, the molecule was classed as inactive in [2], in [3], in [15], in assay [16], in assay [17] and in assay [4]. Besides, the call in assay [5], in [8], in assay [9], in assay [11], in assay [12] and in assay [13] was inactive.

In the case of `CCOC1Oc2ccc(OS(C)(=O)=O)cc2C1(C)C` (stereo not given), the molecule was called inactive in [14], in assay [2], in assay [3], in assay [16], in assay [17] and in assay [4]. In addition, the call in assay [5], in [6], in assay [7], in assay [11], in [12] and in assay [13] was inactive. For the same molecule, the half-maximal activity concentration (AC50) in [9] is 23.9 µM (active).

For the molecule `C#CCN1C(=O)COc2cc(F)c(N3C(=O)C4=C(CCCC4)C3=O)cc21`, the call in assay [1], in assay [14], in assay [2], in [3], in [16] and in assay [17] was inactive. The outcome in [4], in assay [5], in [7], in [9], in [11] and in [12] was inactive. Besides, the result in assay [13] was inactive.
